From PubChem
Pf growth 48h: inhibits P. falciparum growth in the first generation, 48 h | P. falciparum luciferase growth in erythrocytes, 48 h | Potency, µM (highest dose often 28.7 µM), most hits filed as inhibitors | 310,000 tested, 5.9% active | AID 504832
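Parasite viability was followed by luminescence of a genomically integrated firefly luciferase. Cultures held 0.1% parasitemia at 2% hematocrit (final), incubated under 5% CO2 at 37 C.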
AMA1 RON2 block: AMA1-RON2 (P. falciparum) interaction inhibition | AlphaScreen AMA1-biotinylated RON2 peptide binding | Potency, µM (titrated, usually from 58.2 µM), actives largely listed as inhibitors | 360,000 tested, 0.2% active; further: nearly all actives have a fitted effect of over 45% in size
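AMA1 (3D7) with his tag at 25 nM final met compounds first, then biotinylated RON2 peptide at 25 nM; detection used donor plus acceptor beads, 10 µg/mL apiece, read by AlphaScreen after 30 min at room temperature.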
SARS PLpro yeast: SARS-CoV PLP inhibition in yeast; S. cerevisiae expressing SARS-CoV PLpro, growth rescue; Potency, µM (titrated, usually from 32.9 µM), usual class: activators; 330,000 tested, 0.19% active; AID 485353; calls by dose curve; further: nearly all actives have a fitted effect of over 55% in size
Shiga inhibitor: blocks Shiga toxin action in Vero cells; Vero cells, Shiga toxin protein synthesis inhibition reporter; inhibition, % at 38.7 µM; 290,000 tested, 9.2% active; AID 2315; in the data active means inhibition mostly above about 28%, no sharp cut-off; inactive means mostly below about 43%
Cycloheximide cs: affects cycloheximide protein synthesis inhibition readout, counter-screen; cell reporter, cycloheximide protein synthesis inhibition counterscreen; max response, %; 300,000 tested, 12% active; AID 2314; in the data active means max response mostly above about 13%, no sharp cut-off; inactive means mostly below about 14%; further: read at 38.3 µM for the half of the compounds with a filed dose
Pf growth 96h: P. falciparum growth inhibition at 96 hours. P. falciparum luciferase reporter growth, 96 h. Potency, µM (titrated, usually from 28.7 µM), usual class: inhibitors. 320,000 tested, 6.9% active. AID 504834
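Delayed-death screen, second-generation endpoint: infected erythrocytes, 2% hematocrit, 0.05% parasitemia final; 96 hours at 37 C, 5% CO2; luciferase detection reagent; luminescence decrease equals reduced growth.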
Each line names hits and unclear results; the compound was inactive in the other large screens. Most compounds without a hit are left out; they make up all but 19% or so of the library. Unless noted, the call rests on the fitted dose curve; in most records, active means well fitted curve in the direction sought with a large enough effect; inconclusive means small, poorly fitted or top-dose-only effect, or another doubt; inactive means no such curve, though single readings can be large; an effect the other way counts as inactive or inconclusive.

CC(Sc1ccccn1)C(=O)Nc1ccccc1 (stereo not drawn)	Shiga inhibitor 76, Cycloheximide cs 40, Pf growth 96h inconclusive
NC1=NC(c2ccc(Cl)cc2)C(C(=O)c2ccccc2)N1 (stereo not drawn)	none
CN(C)c1ccc(P(=O)(OCc2ccccc2)C(O)c2ccccc2)cc1 (stereo not drawn)	Pf growth 48h 10µM, Pf growth 96h 2.3µM
CCCNC(=O)c1cc2c(c(-c3cccc(-c4ccccc4F)c3)n1)[C@H](CCO)N(C(=O)CC1CC1)C2	none (no result: Pf growth 48h, SARS PLpro yeast, Shiga inhibitor, Cycloheximide cs, Pf growth 96h)
CC(NC(=O)c1cc(Br)cs1)C1CCCO1 (stereo not drawn)	Pf growth 96h 13.1µM
O=C(c1cccs1)N1CCN(C(=O)C2CCCO2)CC1 (stereo not drawn)	Pf growth 96h 4.7µM
O=C1NCCN/C1=C\C(=O)c1ccc(Br)cc1	Shiga inhibitor 64, Cycloheximide cs 45
CCCc1cc(C(=O)NNC(=S)NCC2CCCO2)cs1 (stereo not drawn)	Cycloheximide cs 13.6
CC(C)n1c(CN(C)Cc2ccccc2)nc2c1c(=O)n(C)c(=O)n2C	Pf growth 96h inconclusive
COc1cc(NC(=O)COc2ccccc2[N+](=O)[O-])ccc1NC(=O)c1cccs1	Pf growth 96h 12µM
O=C1NCCN/C1=C\C(=O)c1ccccc1	Cycloheximide cs 33 (no result: Pf growth 48h)
O=C(c1cccc(C(F)(F)F)c1)N1CCOC12CCN(c1ncc(C(F)(F)F)cc1Cl)CC2	Pf growth 48h inconclusive, Pf growth 96h inconclusive (no result: SARS PLpro yeast)
CCOC(=O)CSc1nc2ccccc2c(=O)n1NC(=O)c1ccccc1	Shiga inhibitor 66, Cycloheximide cs 37, Pf growth 96h 7.4µM
O=C1OCCN/C1=C\C(=O)c1ccccc1	none
Cc1nc2ccc(NC(=O)c3cc(S(=O)(=O)N(C)c4ccccc4)ccc3Cl)cc2s1	Pf growth 48h 1.31µM, Pf growth 96h 0.37µM
O=C(O)c1ccc(Oc2ccccc2)o1	none
O=C(NCc1ccccc1Cl)C(=O)c1cn(CC(=O)N2CCOCC2)c2ccccc12	Pf growth 96h inconclusive
CN(Cc1ccccc1F)C(=O)c1ccc(Oc2ccccc2)cc1	none
CN(C)C(=O)c1ccc(Oc2ccc(C(=O)N(C)C)cc2)cc1	Pf growth 96h 1.85µM
COc1cc(/C=C/C(=O)OC(C)C(=O)NC2CCCCC2C)cc(Cl)c1OC (stereo not drawn)	Pf growth 48h inconclusive (no result: Shiga inhibitor, Cycloheximide cs)
COc1ccc(N2CCN(C(c3cccs3)C(C)NS(=O)(=O)c3ccccc3)CC2)cc1 (stereo not drawn)	Pf growth 48h 13µM, AMA1 RON2 block inconclusive, Pf growth 96h inconclusive
CC(NC(=O)c1cccc(C(F)(F)F)c1)C1CCCO1 (stereo not drawn)	none
CSc1ccc(CN(C)Cc2nc3ccccc3c(=O)[nH]2)cc1	none
N/C(=N\OC(=O)Cc1ccccc1)c1ccccn1	Cycloheximide cs 27.8
COc1cc(C(=O)Nc2ccc(C(=O)c3cccs3)cc2)cc(OC)c1OC	Pf growth 48h inconclusive, Pf growth 96h 9.3µM
CC(NC(=O)c1cccs1)C1CCCO1 (stereo not drawn)	SARS PLpro yeast inconclusive, Pf growth 96h inconclusive
Cc1ccc(C(=O)CSc2nnc(-c3ccccc3)n2-c2ccccc2)o1	Pf growth 96h inconclusive
N/C(=N\OC(=O)CCCc1ccccc1)c1ccccn1	Shiga inhibitor 53.5, Cycloheximide cs 35.4
O=C1CC[C@H](C(=O)N[C@@H]2C[C@H]2c2ccccc2)N1	none (no result: AMA1 RON2 block, SARS PLpro yeast, Shiga inhibitor, Cycloheximide cs)
CN(C(=O)c1cccc(NC(=O)Cc2ccc(NC(=O)C3CCN(C(=O)CCc4ccccc4)CC3)cc2)c1)C1CC1	none (no result: Pf growth 48h, SARS PLpro yeast, Shiga inhibitor, Cycloheximide cs, Pf growth 96h)
Cc1ccc(S(=O)(=O)NNC(=O)C(=O)NNc2ccccn2)cc1	AMA1 RON2 block 32µM
CC12CCCCC1(O)[N+](=O)C1=C(CCCC1)N2[O-] (stereo not drawn)	Cycloheximide cs 14.8, Pf growth 96h 4.15µM
C=C[C@@H]1c2cc(C)ccc2N(S(=O)(=O)c2ccc(C)cc2)[C@H](c2ccccc2C(F)(F)F)C1(C#N)C#N	Pf growth 48h inconclusive (no result: Shiga inhibitor, Cycloheximide cs)
O=C(O)c1cccc(NC2=C(Cl)C(=O)c3ccccc3C2=O)c1	none
NC(=O)CSc1nc2scc(-c3ccco3)c2c(=O)n1-c1ccccc1	AMA1 RON2 block inconclusive (no result: Pf growth 96h)
C/C(=N\NC(=O)c1ccco1)c1ccc(NC(=O)c2ccccc2)cc1	Shiga inhibitor 72, Cycloheximide cs 35, Pf growth 96h 13µM
CCCCn1nnnc1C(c1cc2ccccc2o1)N1CCN(CCN(C)C)CC1 (stereo not drawn)	none (no result: Pf growth 48h, SARS PLpro yeast, Shiga inhibitor, Cycloheximide cs, Pf growth 96h)
O=c1[nH]c2c(cc1CNCCN1CCOCC1)c(-c1cccc(F)c1)nn2-c1ccccc1	Pf growth 48h 2.1µM (no result: AMA1 RON2 block)
O=C(CSc1nnnn1-c1ccccc1)CSc1nnnn1-c1ccccc1	Pf growth 96h inconclusive
COc1ccc(/C=N/N=C2/NC(=O)C(CC(=O)O)S2)cc1OS(=O)(=O)c1ccccc1 (stereo not drawn)	none
Cc1ccc(-c2cc(C(=O)Nc3cc(C)on3)c3ccccc3n2)cc1	Pf growth 48h inconclusive
Nn1c(SCc2ccc([N+](=O)[O-])cc2)nc2ccccc2c1=O	none
CN(C)c1ccc(-c2nnc(-c3cccs3)o2)cc1	Pf growth 96h inconclusive
Cc1cc(C(=O)CSc2nnnn2-c2ccc(O)cc2)c(C)n1C	Shiga inhibitor 66, Cycloheximide cs 25
Cc1ccc(CNC(=O)c2ccc(N3CCC4(CC3)CC(c3ccccc3)=NO4)c(NC(=O)c3cccc(C)c3)c2)cc1	Pf growth 48h 4.1µM, Pf growth 96h inconclusive (no result: Shiga inhibitor, Cycloheximide cs)
Cc1cc(NC(=O)c2cccs2)ncc1NC(=O)C(C)(C)C	Cycloheximide cs 31.6 (no result: Shiga inhibitor)
Cc1ccccc1OCC(=O)Nc1ccccc1CO	Shiga inhibitor 78
FC(F)(F)c1cccc(CNC2CCN(Cc3ccccc3)CC2)c1	Pf growth 48h 2.6µM, Pf growth 96h inconclusive
Cc1nn(Cc2ccccc2)c(C)c1N	none
COc1cc(OC)cc(N(C(=O)c2snc(C(N)=O)c2N)C(C(=O)NCC2CCCO2)c2ccc(C)o2)c1 (stereo not drawn)	Pf growth 48h 4.65µM (no result: AMA1 RON2 block)
O=C(N/N=C/c1c[nH]c2ccccc12)c1cccc(Cl)c1	Shiga inhibitor 46, Cycloheximide cs 47, Pf growth 96h inconclusive
Cc1ccc(C(=O)OCC(=O)NCc2ccc3c(c2)OCO3)o1	none (no result: Pf growth 48h, Shiga inhibitor, Cycloheximide cs, Pf growth 96h)
CN1C(=O)NC(c2cccc([N+](=O)[O-])c2)C2=C1CC(C)(C)CC2=O (stereo not drawn)	Pf growth 96h inconclusive
COc1ccc2c(c1O)-c1c(OC)c(OC)cc3c1[C@H](C2)N(C)CC3	none (no result: SARS PLpro yeast, Shiga inhibitor, Cycloheximide cs)
COc1ccc(OCc2cc(C(=O)NC(C)c3nc(C)cs3)no2)c(Cl)c1 (stereo not drawn)	none (no result: Pf growth 48h, SARS PLpro yeast, Shiga inhibitor, Cycloheximide cs, Pf growth 96h)
COc1ccc(NC(=O)c2cccs2)c([N+](=O)[O-])c1	SARS PLpro yeast inconclusive, Shiga inhibitor 80, Cycloheximide cs 37
COC(=O)c1ccccc1NC(=S)N(Cc1ccc2c(c1)OCO2)Cc1cc2ccc(C)cc2[nH]c1=O	Pf growth 48h 9.3µM, Pf growth 96h inconclusive
